Shiga toxin inh = A qHTS for Small Molecule Inhibitors of Shiga Toxin. inhibition, % at 38.7 µM. AID 2315, 2010. hit rate 9.2% among 290,000. Vero cells, Shiga toxin protein synthesis inhibition reporter; in the data active = inhibition mostly above about 28%, no sharp cut-off; inactive = mostly below about 43%; note: 0% is about no effect
Pf growth 48h = Primary qHTS for delayed death inhibitors of the malarial parasite plastid, 48 hour incubation. hit rate 5.9% among 310,000. P. falciparum luciferase growth in erythrocytes, 48 h. Potency, µM (top dose mostly 28.7 µM), for the others: at the highest dose activity change, negative = inhibition, hits mostly inhibitors. AID 504832, 2011; note: potency is the fitted concentration of half-maximal effect; % is set by controls: 0 for no effect and ±100 for the full control effect
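Cell-based growth assay: transgenic P. falciparum expressing firefly luciferase, cultured in red cells within RPMI 1640 containing 0.5% w/v Albumax, 24 mM bicarbonate and gentamycin. A drop in luciferase activity indicates inhibition.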
Pf growth 96h = Primary qHTS for delayed death inhibitors of the malarial parasite plastid, 96 hour incubation; P. falciparum luciferase reporter growth, 96 h; Potency, µM (highest dose often 28.7 µM), without a hit: at the highest dose activity change, negative = inhibition, actives largely listed as inhibitors; hit rate 6.9% among 320,000; AID 504834, 2011; note: potency is the fitted concentration of half-maximal effect; % is set by controls: 0 for no effect and ±100 for the full control effect
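Cell-based qHTS: luciferase-tagged P. falciparum in erythrocytes (2% hematocrit, 0.05% parasitemia final) incubated with compounds for 96 hours, 37 C, 5% CO2; luciferase detection reagent then added and luminescence measured.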
CHX counter = Cycloheximide Counterscreen for Small Molecule Inhibitors of Shiga Toxin | cell reporter, cycloheximide protein synthesis inhibition counterscreen | max response, % | hit rate 12% among 300,000 | AID 2314, 2010; in the data active = max response mostly above about 13%, no sharp cut-off; inactive = mostly below about 14%; note: read at 38.3 µM for the half of the compounds with a filed dose; 0% is about no effect
LmPK inh = qHTS Assay for Inhibitors of Leishmania Mexicana Pyruvate Kinase (LmPK); Potency, µM (series often up to 57.5 µM), for inactives: top-dose activity change, negative = inhibition, usual class: inhibitors; Q27686; hit rate 0.37% among 290,000; purified LmPK, Kinase-Glo ATP luminescence, 1 h; note: potency is the fitted concentration of half-maximal effect; % is set by controls: 0 for no effect and ±100 for the full control effect
Target sequence (Q27686 whole entry, looked up): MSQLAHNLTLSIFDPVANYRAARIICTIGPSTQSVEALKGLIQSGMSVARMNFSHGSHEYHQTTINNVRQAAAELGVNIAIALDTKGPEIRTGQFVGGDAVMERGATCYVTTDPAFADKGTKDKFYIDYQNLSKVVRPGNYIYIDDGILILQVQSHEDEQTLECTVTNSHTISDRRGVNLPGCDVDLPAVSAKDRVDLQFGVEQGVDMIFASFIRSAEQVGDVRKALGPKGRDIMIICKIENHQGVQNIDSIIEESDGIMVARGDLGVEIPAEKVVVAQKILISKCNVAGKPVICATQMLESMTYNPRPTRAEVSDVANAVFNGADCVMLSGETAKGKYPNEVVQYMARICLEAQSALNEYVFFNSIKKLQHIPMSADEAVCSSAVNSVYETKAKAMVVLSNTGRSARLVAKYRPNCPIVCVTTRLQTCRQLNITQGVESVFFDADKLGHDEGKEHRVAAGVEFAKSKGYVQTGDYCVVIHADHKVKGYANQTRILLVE
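Pyruvate kinase activity monitored as ATP production (luciferase luminescence). Conditions: 0.1 nM enzyme, 0.5 mM PEP, 0.1 mM ADP, 1 h, RT; normalized against uninhibited and no-enzyme wells.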
* marks the source's active call; other numbers are inactive results; ? = inconclusive; nt = no result given; [ ] = dose if it differs, or a comment. Sampled rows, rich in hits. Any-hit rate of the full collection: about 22%. Unless noted, calls come from the whole dose curve; as a rule, active = well fitted inhibition curve with a large enough effect; inconclusive = small, poorly fitted or top-dose-only effect, or another doubt; inactive = no such curve, though single readings can be large or run the other way.

SMILES	Shiga toxin inh	Pf growth 48h	Pf growth 96h	CHX counter	LmPK inh
CON1C(=O)C(=O)N(OC)C(C)(C)C1C (stereo not drawn)	-5	-1%	45%	-2	0%
Cc1cccc(N2CCN(S(=O)(=O)c3ccc4c(c3)CCCN4C(=O)C3CCC3)CC2C)c1 (stereo not drawn)	-6	?	21%	8	14%
Cc1ccc(NC(=O)CN(C)Cc2nc3c(Br)cc(Br)cc3c(=O)[nH]2)cc1	17	-1%	0%	2	-1%
COc1ccccc1CNC(=O)CSc1ccc(C)cc1	14	-1%	19%	15	3%
COc1cc(N)c(Cl)cc1C(=O)OCC(=O)c1cccs1	54*	14%	-4%	19	0%
CCc1cccc(CC)c1NC(=O)CSc1nnc(C2CC2)n1C	-6	7%	-1%	-4	-2%
CCN(CC)CCCCNc1ncc2cc(-c3cc(OC)cc(OC)c3)c(NC(=O)NC(C)(C)C)nc2n1	-6	?	9.3µM*	-7	0%
CCC(C)(C)NC(=O)C1CCN(c2nc(OC)nc(OC)n2)CC1	-7	-7%	?	-5	2%
CN(CCC#N)C(=O)CSc1nnc(-c2c[nH]c3ccccc23)o1	15	1%	-19%	11	-6%
Cc1ccc2cccc(OCC(=O)Nc3cccc(S(=O)(=O)N4CCCC4)c3)c2n1	nt	9.3µM*	?	nt	nt
COC(=O)C1CCN(Cc2cc(=O)oc3cc(C)c(Cl)cc23)CC1	-18	-10%	-2%	-5	2%
O=C(CN1CCN(Cc2ccc(Cl)cc2)CC1)N/N=C/c1cccc(F)c1	-2	-2%	5%	2	1%
O=C1O[C@@H]([C@@H](O)CO)[C@@H](O)[C@H]1O	nt	-5%	-19%	nt	nt
COc1ccc(Br)c(C(=O)NCC2CCCCC2)c1	-9	59%	27%	19	4%
CCOC(=O)c1cc(C)n(-c2ccccc2)c1C	52*	88%	16%	50*	3%
Cc1sc2nc(-c3ccccn3)[nH]c(=O)c2c1-c1ccccc1	114*	1.5µM*	?	71*	-1%
CSc1ccccc1-c1nnc(-c2ccc(C)cc2)o1	143*	155%	304%	39*	-7%
Cn1cnc([N+](=O)[O-])c1SCCO	7	-7%	?	0	-10%
COc1ccc(CNC(=O)CN(C(=O)CCC(=O)Nc2nccs2)c2cccc(C)c2)cc1	-5	3%	-4%	-2	-1%
COc1ccc(/C=N/NC(N)=S)cc1	18	23%	24%	13*	4%
Cc1ccc(-c2nc(N/N=C/c3cccnc3)c3ccccc3n2)cc1	22	nt	?	20*	-26%
COc1ccc(NC(=O)/C(C#N)=C/c2ccc(Sc3nncn3C)c([N+](=O)[O-])c2)cc1	-4	?	?	1	4%
CCC(C)(C)C1CCc2nc3ccccc3c(C(=O)OC(C)C(=O)Nc3c(C)n(C)n(-c4ccccc4)c3=O)c2C1 (stereo not drawn)	-5	?	10µM*	-1	2%
O=C1NC2(CCCCC2)N=C1c1ccc(Br)cc1	-4	8%	nt	15*	-1%
COCc1cc(C)nc(SCC(=O)Nc2ccc3c(c2)OCO3)c1C#N	10	14%	1%	7	1%
SMILES	Shiga toxin inh	Pf growth 48h	Pf growth 96h	CHX counter	LmPK inh
CC(C)Oc1ccc(CCc2n[nH]c(=S)n2-c2ccccc2)cc1	-18	?	?	-3	14µM*
O=C(O)c1ccc(NS(=O)(=O)c2ccc(Cl)c(Cl)c2)cc1O	-12	-20%	nt	-2	18%
Cc1ccc(S(=O)(=O)N2CCCCC2)cc1	-1	nt	18%	12	0%
COc1ccccc1N1CCN(C2CC(=O)N(c3ccc(Cl)cc3)C2=O)CC1 (stereo not drawn)	nt	-12%	15%	-2	13%
CC(/C=C/c1ccc2c(c1)OCO2)=N\NC(=O)c1ccccc1	152*	26%	-15%	41*	2%[11.5 µM]
O=C(c1sc2ccccc2c1Cl)N1CCN(CCc2ccccn2)CC1	-1	?	-10%	-2	-1%
O=C1NC(=O)C(=Cc2ccc(Sc3ccccc3)o2)C(=O)N1	34	16%	32%	20*	?
CN1C(=O)C(=Cc2cn(CC(=O)N3CCCC3)c3ccccc23)C(=O)N(C)C1=O	-6	7%	3%	-3	-6%
CC(=O)c1ccc(N=Cc2c(O)n(-c3cc(Cl)ccc3N3CCOCC3)c(=O)c3ccccc23)cc1	5	0.66µM*	nt	16	0%
CC(C)(C)OC(=O)N1CCC[C@H]1c1nnc(SCc2ccccc2)o1	5	?	12µM*	5	1%
CN1CCc2ccccc2Cc2[nH]c3ccccc3c2CC1	nt	8.3µM*	6.6µM*	nt	nt
Cc1cc(CNC(=O)CC2C(=O)NCCN2Cc2ccc(-c3ccccc3)cc2)nn1C (stereo not drawn)	-1	-13%	9.3µM*	2	-2%
CCCc1nc(N2CCN(S(=O)(=O)c3ccc(Cl)cc3)CC2)c2c(C)c(C)sc2n1	4	?	?	-2	-1%
COc1cc([N+](=O)[O-])ccc1NC(=O)CN(C)C	-5	-10%	34%	-2	7%
Cc1ccc(O)c(NC(=O)c2cc(-c3ccccc3Cl)on2)c1	78*	?	?	34*	-7%
CN(C)CCNC(=O)c1nn(C)c2c1CCc1ccccc1-2	15	17%	?	-3	6%
NC(=S)N/N=C/c1c(O)ccc2ccccc12	-2	4.7µM*	?	8	6%
Oc1ccc(/C=N/N2CCN(C3c4ccccc4-c4ccccc43)CC2)cc1	-4	37%	32%	-2	3%
O=C(/C=C/c1ccc(OCCCF)cc1)Nc1ccnc(-c2cccnc2)n1	-6	10µM*	?	7	-7%
O=C(CN1C(=O)COc2ccccc21)NCCCN1CCCCC1	-2	-2%	1µM*	-1	0%
COc1cc([N+](=O)[O-])ccc1NC(=O)CSc1nc2ccccc2n1-c1ccccc1	-3	8.3µM*	10µM*	1	-1%
CCOc1cccc(-c2c(C(=O)N/N=C/c3ccoc3)nnn2-c2nonc2N)c1	-5	4%	?	-10	4%
Cc1ccc(C(=O)N[C@@H](C)CN2C3=NC[C@H](C(C)C)N3C[C@H]2Cc2ccc(O)cc2)cc1Br	8	?	9.3µM*	1	-9%
O=C(/C=C/c1ccc(OCCCF)cc1)Nc1ccnc(-c2ccncc2)n1	44	13µM*	13µM*	14	0%
C/C(=N\N=C1\NC(=O)C(CC(=O)Nc2ccccc2F)S1)C1CCCCC1 (stereo not drawn)	-2	?	46%	-3	3%
COc1cc(/C=C2\SC(=S)N(NC(=O)c3ccncc3)C2=O)ccc1O	-14	42%	26%	-2	-10%
O=C(CN(c1ccccc1)S(=O)(=O)c1ccccc1)Nc1ccc(F)cc1	-6	-27%	-6%	-1	0%
COc1cc(/C=C(/C(=O)c2cccs2)c2nc3ccccc3[nH]2)cc(OC)c1O	91*	nt	?	24*	-12%
CCOC(=O)c1c(-c2ccccc2)nc2ccc(Cl)cn12	-2	10%	2%	1	-1%
